These results are taken from PubChem BioAssay (Tox21).

The structures appear in SMILES notation. A number with no mark means an inactive call. Inconclusive results are not listed. Active and inactive are the calls of the source. Unless noted, the call rests on the fitted dose curve; in most records, active means well fitted curve in the direction sought with a large enough effect in the repeat runs; inconclusive means weak or mixed curves; inactive means no such curve, though single readings can be large; an effect the other way counts as inactive or inconclusive.

For assay [1], the target named is Thyrotropin receptor (Homo sapiens) (UniProt P16473). As to the kind of experiment: qHTS assay to identify small molecule antagonists of the thyroid stimulating hormone receptor (TSHR) signaling pathway (AID 1259385; calls by dose curve; further: nearly all actives have a fitted effect of over 20% in size). A digest of the protocol: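 Antagonist mode: compound-treated TSHR-expressing HEK293 cells were stimulated with 1.5 ng/mL TSH (final) in presence of Ro20-1724 for 30 min at RT. HTRF cAMP detection after 1 h; each compound tested at 15 concentrations, triplicate.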
(In general: Quantitative high-throughput screening tests each substance at several concentrations.)

The nature of assay [2]: qHTS assay to identify small molecule agonists of the estrogen receptor alpha (ER-alpha) signaling pathway in the presence of an antagonist - cell viability counter screen (AID 1259386). Further: series mostly up to about 92 µM; nearly all actives have a fitted effect of over 30% in size. The essentials:
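Compounds tested at 15 concentrations for 22 h at 37C alongside 10.0nM (final) ICI-182,780 antagonist, in VM7Luc4E2 cells grown in phenol red-free, charcoal-stripped medium. Viability read by CellTiter-Fluor fluorescence after 1 h reagent incubation.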

The target in assay [3] is Progesterone receptor (Homo sapiens) (UniProt P06401). As to the kind of experiment: qHTS assay to identify small molecule agonists of the progesterone receptor (PR) signaling pathway (AID 1346784; calls by dose curve; further: nearly all actives have a fitted effect of over 30% in size). The essentials:
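Reporter assay, GripTite PR-UAS-bla HEK 293T cells: 16 hr exposure to DMSO-dissolved compounds at 37C, 5% CO2, in steroid-depleted (2% charcoal-stripped FBS) medium; beta-lactamase measured by FRET fluorescence.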

Assay [4] is described as follows: qHTS assay to identify small molecule antagonists of the TGF-beta/Smad signaling pathway - cell viability counter screen (AID 1346824). Further: nearly all actives have a fitted effect of over 50% in size. Further: potency means the concentration at half of the fitted maximal effect. A digest of the protocol:
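Cytotoxicity counter-screen run in the same wells as the beta-lactamase Smad reporter read: CellTiter-Glo luminescence after 30 min at room temperature. HEK 293T SBE-bla cells had 5 hr compound exposure at 37 C with TGF-beta1 (0.25 ng/mL stock).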

Assay [5] in a line: Caspase-3/7 induction in HepG2 cells by small molecules, qHTS assay (AID 1346978). Further: nearly all actives have a fitted effect of over 15% in size. The essentials:
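Caspase-3/7 induction was measured by Caspase-Glo 3/7 luminescence (30 min, room temperature) after a 17 hr compound exposure of wild-type HepG2 cells seeded at 2,000 per well and pre-incubated 5 hr.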

The nature of assay [6]: Caspase-3/7 induction in CHO-K1 cells by small molecules, qHTS cell viability counter screen (AID 1346979). Further: nearly all actives have a fitted effect of over 35% in size. Further: potency means the concentration at half of the fitted maximal effect. The essentials: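 Following a 5hr settling period, CHO-K1 cells at 1,500 per well received DMSO-dissolved compounds. Cell viability was quantified 16hr later by CellTiter-Fluor fluorescence, measured after 1hr with reagent at 37C.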
The nature of assay [7]: Caspase-3/7 induction in CHO-K1 cells by small molecules, qHTS assay (AID 1346980). Further: nearly all actives have a fitted effect of over 15% in size. Further: potency means the concentration at half of the fitted maximal effect. The essentials:
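Luminescent Caspase-Glo 3/7 read (30min, room temperature) quantified apoptosis induction. Cells were wild-type CHO-K1, treated with compound for 17hr at 37 C and 5% CO2.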

Assay [8] deals with Nuclear receptor subfamily 1 group I member 2 (Homo sapiens) (UniProt O75469). Briefly: Human pregnane X receptor (PXR) small molecule agonists, qHTS assay (AID 1346982). Further: nearly all actives have a fitted effect of over 35% in size. Further: potency means the concentration at half of the fitted maximal effect. A digest of the protocol: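 Agonist mode: luminescence from ONE-Glo after 24 h compound exposure at 37C in HepG2 cells carrying hPXR-responsive CYP3A4 luciferase, plated in charcoal-stripped serum medium 5 h beforehand.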

Assay [9] has as its target Progesterone receptor (Homo sapiens) (UniProt P06401). Briefly: qHTS assay to identify small molecule antagonists of the progesterone receptor (PR) signaling pathway (AID 1346795; active means well fitted inhibition curve with a large enough effect in the signal ratio in the repeat runs, not every such curve was filed as active; the % refers to the signal ratio; further: potency means the concentration at half of the fitted maximal effect). A digest of the protocol: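 Stimulus R5020 at 1 nM final; cells HEK293T PR-UAS-bla; medium with 2% charcoal-stripped FBS; compound exposure 16 hr at 37C, 5% CO2; detection by FRET beta-lactamase substrate, 2 hr, room temperature.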

Assay [10] can be described thus: qHTS assay to identify small molecule agonists of the TGF-beta/Smad signaling pathway - cell viability counter screen (AID 1346829). Further: nearly all actives have a fitted effect of over 45% in size. Further: potency means the concentration at half of the fitted maximal effect. A digest of the protocol: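 In parallel with the Smad reporter read, viability of HEK 293T cells stably carrying SBE-bla is quantified by ATP luminescence following 5 hr compound treatment.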
A short description of assay [11]: qHTS assay to identify small molecule agonists of the TGF-beta/Smad signaling pathway (AID 1346859; active means well fitted activation curve with a large enough effect in the signal ratio in the repeat runs, not every such curve was filed as active; the % refers to the signal ratio; further: series mostly up to about 77 µM). A digest of the protocol: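 Screening used HEK 293T SBE-bla cells at 4,000/well. Test agents: 5 hr, 37 C. Detection: FRET substrate, 2 hr RT, then excitation 405 nm with emissions at 460 and 530 nm.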
Assay [12] concerns the target Thyrotropin-releasing hormone receptor (Homo sapiens) (UniProt P34981). As to the kind of experiment: qHTS assay to identify small molecule antagonists of the thyrotropin-releasing hormone receptor (TRHR) signaling pathway (AID 1346877; active means well fitted inhibition curve with a large enough effect in the repeat runs, not every such curve was filed as active; further: series mostly up to about 51 µM). A digest of the protocol:
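Antagonist mode: after a 5 min room-temperature compound exposure, cells were stimulated with 1 nM (final) TRH. Dye-loaded TRHR-HEK293 cells were used, and calcium-dependent fluorescence was followed for 3 min, with 15-point titrations run in triplicate.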

Assay [13] in a line: Caspase-3/7 induction in HepG2 cells by small molecules, qHTS cell viability counter screen (AID 1346981). Further: nearly all actives have a fitted effect of over 30% in size. Further: potency means the concentration at half of the fitted maximal effect. A digest of the protocol:
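CellTiter-Fluor fluorescence measured viability in the same wells used for Caspase-Glo 3/7. HepG2 (wild type) at 2,000 cells/well were pre-incubated 5 hr, dosed, and given reagent at 16 hr, with 1 hr further at 37C.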

Assay [14] is described as follows: qHTS assay to identify small molecule antagonists of the progesterone receptor (PR) signaling pathway - cell viability counter screen (AID 1346798). Further: nearly all actives have a fitted effect of over 50% in size. Further: potency means the concentration at half of the fitted maximal effect. A digest of the protocol: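 In the same plates used for the beta-lactamase readout, cell viability of compound- and R5020-treated PR-UAS-bla HEK293T cells (16 hr, 37C) was assessed by CellTiter-Glo luminescence.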

Assay [15] is described as follows: qHTS assay to identify small molecule agonists of the progesterone receptor (PR) signaling pathway - cell viability counter screen (AID 1346799; calls by dose curve; further: nearly all actives have a fitted effect of over 45% in size; further: potency means the concentration at half of the fitted maximal effect). The essentials:
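Multiplexed viability read: CellTiter-Glo luminescence, 30 min RT, following LiveBLAzer FRET measurement on PR-UAS-bla HEK293T cells exposed to compounds 16 hr.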

Assay [16] is described as follows: Human pregnane X receptor (PXR) small molecule agonists, qHTS cell viability counter screen (AID 1346977). Further: nearly all actives have a fitted effect of over 50% in size. Further: potency means the concentration at half of the fitted maximal effect. A digest of the protocol:
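In each well, the PXR reporter HepG2 line was checked for viability: CellTiter-Fluor reagent added 23hr post-dosing, fluorescence read after 1hr incubation at 37C.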

The target of assay [17] is Thyrotropin-releasing hormone receptor (Homo sapiens) (UniProt P34981). As to the kind of experiment: qHTS assay to identify small molecule agonists of the thyrotropin-releasing hormone receptor (TRHR) signaling pathway (AID 1346891; calls by dose curve; further: series mostly up to about 58 µM). A digest of the protocol: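 Readout was intracellular calcium fluorescence in TRHR-Hek293 cells. Cells were incubated 18 h, dye-loaded 2 h at 37 °C, and treated with compound in agonist mode.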
Chain of Thyrotropin-releasing hormone receptor (Homo sapiens) (P34981 whole entry, looked up): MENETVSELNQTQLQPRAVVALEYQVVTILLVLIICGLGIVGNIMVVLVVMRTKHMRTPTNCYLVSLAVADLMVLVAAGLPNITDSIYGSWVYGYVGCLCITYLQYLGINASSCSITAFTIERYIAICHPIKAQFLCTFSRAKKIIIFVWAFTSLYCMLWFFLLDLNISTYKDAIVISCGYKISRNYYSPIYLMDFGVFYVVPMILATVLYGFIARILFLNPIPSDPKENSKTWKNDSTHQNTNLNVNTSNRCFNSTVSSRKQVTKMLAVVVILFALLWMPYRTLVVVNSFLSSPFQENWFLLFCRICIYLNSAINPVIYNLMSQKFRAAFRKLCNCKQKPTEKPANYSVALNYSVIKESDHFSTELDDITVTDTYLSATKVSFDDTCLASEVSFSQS

Chain of Progesterone receptor (Homo sapiens) (P06401 whole entry, looked up): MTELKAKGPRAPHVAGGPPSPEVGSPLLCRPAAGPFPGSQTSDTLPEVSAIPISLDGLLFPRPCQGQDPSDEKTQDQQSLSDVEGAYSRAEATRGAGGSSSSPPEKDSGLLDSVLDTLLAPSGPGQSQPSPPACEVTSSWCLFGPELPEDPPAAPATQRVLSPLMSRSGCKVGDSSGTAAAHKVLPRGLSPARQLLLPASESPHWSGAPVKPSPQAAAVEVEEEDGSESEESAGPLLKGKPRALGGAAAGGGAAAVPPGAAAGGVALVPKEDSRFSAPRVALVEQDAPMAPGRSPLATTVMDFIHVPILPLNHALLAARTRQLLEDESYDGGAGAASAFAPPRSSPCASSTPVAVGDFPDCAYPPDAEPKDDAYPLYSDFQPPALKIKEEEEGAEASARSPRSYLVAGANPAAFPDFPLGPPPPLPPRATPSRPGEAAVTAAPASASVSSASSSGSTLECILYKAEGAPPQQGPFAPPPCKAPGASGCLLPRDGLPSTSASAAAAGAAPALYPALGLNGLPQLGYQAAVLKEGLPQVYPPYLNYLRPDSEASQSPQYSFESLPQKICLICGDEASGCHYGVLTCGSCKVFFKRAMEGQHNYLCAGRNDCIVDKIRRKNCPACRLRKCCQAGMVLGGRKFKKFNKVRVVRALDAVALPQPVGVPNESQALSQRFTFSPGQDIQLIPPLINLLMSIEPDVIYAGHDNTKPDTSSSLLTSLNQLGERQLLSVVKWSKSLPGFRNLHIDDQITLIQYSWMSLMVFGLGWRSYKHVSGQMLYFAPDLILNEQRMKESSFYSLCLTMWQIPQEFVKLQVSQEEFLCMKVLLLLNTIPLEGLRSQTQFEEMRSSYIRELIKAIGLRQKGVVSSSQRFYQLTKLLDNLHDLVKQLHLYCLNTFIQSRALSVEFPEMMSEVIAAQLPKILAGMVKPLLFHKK
Chain of Nuclear receptor subfamily 1 group I member 2 (Homo sapiens) (O75469 whole entry, looked up): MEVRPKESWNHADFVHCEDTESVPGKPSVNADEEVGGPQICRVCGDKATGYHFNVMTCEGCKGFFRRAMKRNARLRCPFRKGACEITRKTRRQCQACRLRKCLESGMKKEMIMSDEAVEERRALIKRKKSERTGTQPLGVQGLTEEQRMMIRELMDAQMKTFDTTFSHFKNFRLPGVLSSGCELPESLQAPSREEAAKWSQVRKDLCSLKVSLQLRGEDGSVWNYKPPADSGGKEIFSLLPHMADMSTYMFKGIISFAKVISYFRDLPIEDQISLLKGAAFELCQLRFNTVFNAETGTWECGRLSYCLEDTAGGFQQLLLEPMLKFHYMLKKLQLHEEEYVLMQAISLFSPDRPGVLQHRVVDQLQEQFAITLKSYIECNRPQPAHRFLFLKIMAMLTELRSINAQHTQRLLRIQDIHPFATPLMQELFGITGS
Chain of Thyrotropin receptor (Homo sapiens) (P16473 whole entry, looked up): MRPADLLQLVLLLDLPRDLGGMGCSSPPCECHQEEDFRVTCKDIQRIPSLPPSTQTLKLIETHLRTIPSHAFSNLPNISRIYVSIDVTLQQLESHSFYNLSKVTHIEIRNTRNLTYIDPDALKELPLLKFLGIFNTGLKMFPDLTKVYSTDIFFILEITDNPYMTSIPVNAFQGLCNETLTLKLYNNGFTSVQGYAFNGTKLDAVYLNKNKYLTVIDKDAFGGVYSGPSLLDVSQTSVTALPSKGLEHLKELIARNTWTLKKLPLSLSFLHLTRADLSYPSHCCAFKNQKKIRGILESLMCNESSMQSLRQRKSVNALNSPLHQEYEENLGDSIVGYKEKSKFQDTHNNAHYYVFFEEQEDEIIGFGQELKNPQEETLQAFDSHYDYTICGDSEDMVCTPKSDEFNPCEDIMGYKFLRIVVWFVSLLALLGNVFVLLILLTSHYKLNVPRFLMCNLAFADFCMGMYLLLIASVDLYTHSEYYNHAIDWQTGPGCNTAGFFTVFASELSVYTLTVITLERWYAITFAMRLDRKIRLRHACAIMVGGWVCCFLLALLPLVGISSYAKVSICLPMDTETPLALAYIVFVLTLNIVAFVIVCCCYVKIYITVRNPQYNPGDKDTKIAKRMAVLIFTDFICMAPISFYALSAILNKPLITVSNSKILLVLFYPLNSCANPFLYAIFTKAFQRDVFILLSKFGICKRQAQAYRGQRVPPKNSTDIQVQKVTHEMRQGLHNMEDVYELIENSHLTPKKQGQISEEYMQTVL

For the molecule `CO/N=C(/C(=O)OC)c1ccccc1COc1ccccc1C`, the Potency result in assay [1], in assay [2], in [3], in assay [4], in assay [5] and in [7] was “inactive” throughout. In addition, the Potency in [6] was 2.73 µM (active); in assay [8] it was 8.63 µM (active).

Regarding `CC1CC(CC2CCC(N)C(C)C2)CCC1N` (stereo not given), the Potency result in assay [1], in assay [3], in assay [9], in assay [4], in [10] and in [12] was “inactive” in each case. Also, the Potency result in assay [5], in [6], in assay [7], in assay [13] and in [8] was “inactive” throughout. The outcome in assay [11] was inactive.

Regarding `O=C(C(Cl)(Cl)Cl)C(Cl)(Cl)Cl`, the Potency result in assay [2], in [3], in assay [9], in [14], in [15] and in [4] was “inactive” each time. The Potency entry in assay [10], in [16], in assay [5], in assay [7], in assay [13] and in [8] was “inactive” each time. In [11], the molecule was classed as inactive.

With `NC(=O)CI`, the Potency entry in assay [2], in assay [3], in [9], in assay [15], in assay [4] and in [12] was “inactive” in each case. The Potency entry in assay [17], in assay [16], in [5], in assay [6], in [7] and in assay [13] was “inactive” in each case. The outcome in [11] was inactive.

As to `IC(I)=C(I)I`, the Potency entry in [1], in [17] and in [5] was “inactive” in each case. In addition, the Potency in assay [9] is 17.2 µM (active); in [15], 27.3 µM (active); in assay [4], 43.6 µM (active); in assay [10] it was 43.6 µM (active); in assay [16], 17.2 µM (active); in [6] it was 4.86 µM (active). Besides, the Potency in assay [7] was 4.86 µM (active); in assay [13], 68.6 µM (active); in [8], 4.86 µM (active). Moreover, the molecule was called inactive in [11].

As for `CC(C)(C)C(O)C(Oc1ccc(Cl)cc1)n1cncn1` (stereo not given), the Potency entry in [1], in [2], in assay [4], in [12], in [17] and in [16] was “inactive” each time. For the same molecule, the Potency result in assay [5], in [6], in assay [7] and in [13] was “inactive” throughout. The values for the Potency in [14] and in assay [8] were 54.5 µM (active) and 4.33 µM (active), respectively. Also, the molecule was called inactive in assay [11].

As to `Clc1ccc(C2(Cn3cncn3)CC(Br)CO2)c(Cl)c1` (stereo not given), the Potency result in assay [1], in assay [4], in assay [10], in assay [5] and in assay [7] was “inactive” each time. Further, the molecule was called inactive in assay [11]. For the same molecule, in assay [8], the Potency was 24.2 µM (active).

For `Cc1ccccc1CCl`, the Potency entry in assay [2], in [3], in [9], in [14], in assay [15] and in assay [4] was “inactive” each time. The Potency entry in assay [10], in assay [12], in assay [17], in assay [16], in assay [5] and in assay [6] was “inactive” in each case. For the same molecule, the Potency result in assay [7] and in [13] was “inactive” throughout. Also, the result in assay [11] was inactive.

As to `O=C(CBr)OCc1ccccc1`, the Potency result in assay [2], in assay [3], in assay [9], in assay [14], in assay [4] and in assay [10] was “inactive” in each case. Besides, the Potency entry in [12], in [17], in [16], in [5], in assay [6] and in assay [7] was “inactive” in each case. Moreover, the Potency result in assay [13] and in assay [8] was “inactive” each time. In addition, the outcome in assay [11] was inactive.

For `CC[C@H]1C[C@H]2[C@@H]3CCC4=CC(=O)CC[C@@H]4[C@H]3CC[C@]2(C)[C@H]1O`, the Potency entry in assay [1], in [2], in assay [14], in assay [4], in assay [16] and in [5] was “inactive” throughout. Moreover, the Potency result in assay [6], in [7] and in assay [13] was “inactive” each time. Moreover, in assay [11], the molecule was classed as inactive. In addition, the Potency in [8] was 9.44 µM (active).
